D2 ag-1: human D2 receptor agonism in beta-arrestin assay. 360,000 compounds, 0.084% hits. activation, % (no concentration beside the values). DiscoveRx PathHunter D2 beta-arrestin, luminescence, 90 min; 100% = 57 uM dopamine signal; in the data active = activation above about 40%; inconclusive = between about 15% and that limit
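Agonist mode: compounds alone added to overnight-plated D2 PathHunter cells for 90 min at 37 C, with 57 uM final dopamine (EC100) defining full response. Beta-arrestin recruitment detected by chemiluminescent reagent, read after 1 h at ambient temperature.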
D2 PAM-1: positive allosteric modulators of human D2 dopamine receptor. AID 624464. 360,000 compounds, 0.23% hits. P14416. DiscoveRx D2 beta-arrestin cells, luminescence, 90 min; 100% = 57 uM dopamine signal. potentiation, % (concentration not given with the values); in the data active = potentiation above about 50%; inconclusive = mostly about 30% to 49%
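PathHunter D2 cells, attached overnight at 37 deg C, received compound in DMSO plus dopamine at EC20 (50 nM final) for 90 min at 37 deg C. Beta-arrestin recruitment was read as luminescence after 1 h with detection reagent at ambient temperature.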
B2AR arrestin: beta2AR (human) beta-arrestin recruitment activity; P07550; beta-arrestin recruitment to beta2AR, cell-based reporter; Potency, µM (series often up to 46.1 µM), usual class: activators; 330,000 compounds, 0.02% hits; AID 492947; active = well fitted activation curve with a large enough effect; inconclusive = small, poorly fitted or top-dose-only effect; also: nearly all actives have a fitted effect of over 65% in size
Target sequence (P07550 whole entry, looked up): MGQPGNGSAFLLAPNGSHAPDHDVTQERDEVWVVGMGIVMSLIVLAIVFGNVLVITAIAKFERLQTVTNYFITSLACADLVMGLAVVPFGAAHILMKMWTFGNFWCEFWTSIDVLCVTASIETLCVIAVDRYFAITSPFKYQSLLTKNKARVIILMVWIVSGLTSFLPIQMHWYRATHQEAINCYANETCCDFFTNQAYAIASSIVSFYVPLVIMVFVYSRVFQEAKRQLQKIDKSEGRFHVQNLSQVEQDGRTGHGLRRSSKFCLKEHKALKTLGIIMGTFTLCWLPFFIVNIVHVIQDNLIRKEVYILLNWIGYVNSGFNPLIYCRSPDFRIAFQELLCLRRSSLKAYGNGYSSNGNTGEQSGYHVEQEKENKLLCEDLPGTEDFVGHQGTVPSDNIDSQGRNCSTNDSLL
D2 PAM-2: D2 dopamine receptor (human) potentiation. HEK293 T-REx D2, calcium flux, EC20 dopamine potentiation. potentiation, % at 10 µM. AID 485347. 340,000 compounds, 0.34% hits. P14416;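 active = potentiation over 3 SD above the plate norm, cut at about 30% in these data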
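Cells plated with tetracycline inducer and held overnight at 30 C; calcium dye loaded 30–90 min at room temperature; baseline taken, compound added and read 180 s; EC20 dopamine then added and read 180 s.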
D2 ag-2: agonists of human D2 dopamine receptor; 340,000 compounds, 0.53% hits; AID 485358; HEK293 T-REx D2 cells, calcium flux agonist mode; P14416; activation, % at 2 µM;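 active = activation over 3 SD above normal in the single-dose calcium agonist read, cut at about 30% in these data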
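Agonism scored from kinetic calcium signal (1 read/sec, 180 s) following compound pin transfer, after a 10 s baseline. Cells: HEK293 Trex line expressing inducible D2 receptor coupled to calcium, dye-loaded after overnight culture at 30 C.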
D2 antagonist: antagonists of human D2 dopamine receptor; HEK293 TREx D2 cells, calcium flux, dopamine EC80; AID 485344; P14416; 340,000 compounds, 2% hits; inhibition, % at 10 µM; in the data active = inhibition above about 30%; inactive = below that, where a call was filed
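Cells plated overnight at 30 C with tetracycline; no-wash calcium dye, 30–90 min RT; 10 s baseline; compound pinned; 180 s read; EC80 dopamine added; another 180 s read.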
Large screens that a line does not name were inactive. Most compounds without a hit are left out; they make up all but 2.4% or so of the library.

O=C(ON=C1CCN(S(=O)(=O)c2ccccc2)CC1)c1ccccc1	none
CC(C)=C1C2CC2C2C(C(=O)O)C12 (stereo not drawn)	none
COC(=O)CC/C(O)=C1\C(=O)CC(C)(C)CC1=NCCc1nc2ccccc2[nH]1	none
Cc1cc(C)n(CCCNC(=O)c2ccc3c(c2)NC(=O)CS3)n1	none
CCc1ccccc1-n1c(-c2ccncc2)n[nH]c1=S	D2 antagonist 70
O=C(NCc1ccccc1)c1ccc(S(=O)(=O)N2CCCc3ccccc32)cc1	none
Cc1cccc(NC(=O)c2ccc(C)c(S(=O)(=O)N3CCCCC3)c2)n1	none
COc1ccc(S(=O)(=O)NC(C)C(=O)NC2CC2)cc1C (stereo not drawn)	none
CCc1ccc(N2CC(C(=O)Nc3nc4ccc(S(C)(=O)=O)cc4s3)CC2=O)cc1 (stereo not drawn)	D2 antagonist 37
Cn1ccnc1SCC(=O)Nc1ccc([N+](=O)[O-])cn1	none
Cc1ccc(C)c(Nc2nc(-c3ccncc3)nc3ccccc23)c1	D2 antagonist 36 (no result: D2 ag-2)
CN(C)N=Nc1nc2c(c(=O)n(C)c(=O)n2C)n1C	none
COc1ccccc1NC(=S)NC(=O)Cc1ccc(Cl)cc1	D2 antagonist 52
Cc1cc(C)c(CN2CCN(C(=O)CC[C@H]3O[C@@H](n4ccc(=O)[nH]c4=O)[C@H](O)[C@@H]3O)CC2)c(C)c1	none (no result: B2AR arrestin, D2 PAM-2, D2 ag-2, D2 antagonist)
Cc1nnnn1-c1ccc(CC(=O)O)cc1	none
COc1ccc(OC)c(NC(=O)CSc2nnc3ccc(-c4ccncc4)nn23)c1	none
C=CCN(c1ccccc1)S(=O)(=O)c1cccc(C(=O)NCC(c2ccc(OC)cc2)N2CCCCC2)c1 (stereo not drawn)	D2 antagonist 54.7
NC(=S)N=Nc1c(O)n(Cc2ccc(F)cc2)c2ccccc12	B2AR arrestin 9.2µM
CN(C)CCCNS(=O)(=O)c1cc(Cl)ccc1Cl	D2 antagonist 38
O=C(CN1CCN(c2ccccc2O)CC1)NC(c1ccccc1)c1ccccc1	D2 antagonist 64
COc1cc(CNCc2ccccc2)c(Br)cc1OC1CCCC1	B2AR arrestin inconclusive, D2 antagonist 51
CCCCn1c(N)c(N(CC(C)C)C(=O)c2cc(-c3ccc(OC)c(OC)c3)nc3ccccc23)c(=O)[nH]c1=O	none
Cc1ccc(-c2nc3ccccc3c(=O)n2O)cc1	none
COc1cc([C@@H]2OC[C@@H]3[C@H]2CO[C@@H]3c2ccc3c(c2)OCO3)ccc1O	none (no result: D2 PAM-2, D2 ag-2, D2 antagonist)
Cc1nn(CC(=O)NC2CC2)c(C)c1S(=O)(=O)NC(C)(C)C	none (no result: D2 PAM-2, D2 ag-2, D2 antagonist)
COc1cccc(OC(=O)CSc2nnc(-c3ccc4c(c3)OCO4)o2)c1	none (no result: D2 ag-1, D2 PAM-1, B2AR arrestin, D2 ag-2, D2 antagonist)
CCOc1ccc(C(C)=O)cc1N1C(=O)C2C(C1=O)C1C=CC2C12CC2 (stereo not drawn)	none
N/C(=N\OC(=O)c1ccc(Br)cc1)c1ccncc1	D2 ag-1 42, D2 PAM-1 52
COc1ccccc1N1CCN(CCCCOc2c(OC)cccc2OC)CC1	D2 antagonist 78
Cc1ccc(NC(=O)C2CCCN(S(=O)(=O)c3c(C)noc3/C=C/N(C)C)C2)c(C)c1 (stereo not drawn)	none
O=C(CSc1ncnc2sccc12)Nc1ccccc1	none
O=C(CS(=O)(=O)c1ccc(F)cc1)NCc1ccccc1	D2 antagonist 34.3
O=C(NC1CCN(Cc2ccccc2)CC1)c1ccccc1OCc1ccccc1Cl	D2 antagonist 84.5
CSCCC(NC(=O)c1ccccc1Br)C(=O)N1CCN(C(C)=O)CC1 (stereo not drawn)	none
COc1ccc(NC(=O)COC(=O)Cn2cnc3ccccc3c2=O)cc1OC	none
CC1CCN(CC[C@H]2CCCN2S(=O)(=O)c2cccc(O)c2)CC1	D2 antagonist 34
Cc1ccc(C2(CCNC(C)c3cccs3)CCOC(C(C)C)C2)cc1 (stereo not drawn)	none
CCCCNCCCOc1cc(Cl)ccc1Cl	D2 antagonist 56
COc1ccc(NS(=O)(=O)c2cccc(C(=O)NCC(c3ccc(OC)cc3)N3CCCC3)c2)cc1 (stereo not drawn)	none
CCn1cc(C(=O)N2CCOCC2)c(=O)c2cc(S(=O)(=O)N(C)C3CCCCC3)ccc21	D2 PAM-2 32
COc1ccc(NC(=O)CCCCC(=O)Nc2ccc(OC)cc2OC)c(OC)c1	none (no result: B2AR arrestin, D2 PAM-2, D2 ag-2, D2 antagonist)
Cc1ccc(C)c(NC(=O)C2CCCN(S(=O)(=O)c3c(C)noc3/C=C/N(C)C)C2)c1 (stereo not drawn)	D2 antagonist 37
CC(C)=C1C2CCC1C1C(=O)N(NC(=O)COc3ccc(C(C)(C)C)cc3)C(=O)C21 (stereo not drawn)	D2 antagonist 32
CCn1ncc(Br)c1C(=O)Nc1ncc(C)s1	none
CN(C)c1ccc(/C=N/NC(=O)c2ccc(NC(=O)c3ccccc3)cc2)cc1	none
Cc1ccsc1/C=C(\C(=O)c1ccc(OC(C)C)cc1)c1nc2ccccc2o1	none
CCOC(=O)c1c(CN2CCCCC2)oc2ccc(O)cc12	none
Cc1cc(O)c(C(C)C)cc1NC(=O)Nc1ccc([N+](=O)[O-])cc1	none (no result: B2AR arrestin, D2 PAM-2, D2 ag-2, D2 antagonist)
O=C(NCc1ccccc1)c1ccc(-c2cn[nH]c2)c2ccoc12	none (no result: B2AR arrestin, D2 PAM-2, D2 ag-2, D2 antagonist)
O=c1[nH]c(=O)n(C2CCCO2)cc1F (stereo not drawn)	D2 antagonist 32
Cn1c(SCc2ccc(Br)cc2)nc2ccccc2c1=O	none
Nc1nc(NC(=O)/C=C\C(=O)O)nn1-c1ccccc1	D2 antagonist 36
Cc1ccc(-c2nn(-c3cccc(F)c3)cc2CN2CCN(c3ccccn3)CC2)o1	D2 antagonist 80
CCc1cc(=S)n2c([nH]c3ccccc32)c1C#N	D2 PAM-2 32
COc1ccccc1C(=O)Nc1ccnn1C1CCN(Cc2cn(C)c3ccccc23)CC1	D2 antagonist 62
CCc1nc(SCc2ccc(OC)c(Br)c2)n[nH]1	none
CCCCN(C(C)=O)c1ccc(S(=O)(=O)NC2=NCCCCC2)cc1NC(C)=O	none (no result: D2 PAM-2, D2 ag-2, D2 antagonist)
CCOc1ccc(NC(=O)CN2CCN(CC(=O)Nc3ccc(OC)cc3OC)CC2)cc1	D2 antagonist 32
COc1ccccc1-c1cc(C(=O)NCc2ccc(Cl)cc2)no1	none (no result: D2 PAM-2, D2 ag-2, D2 antagonist)
Cc1ccc(C2C(=O)N(C3CCCCCC3)CC(=O)N2C(C)C)cc1 (stereo not drawn)	none (no result: D2 ag-1, D2 PAM-1, B2AR arrestin, D2 antagonist)
Cc1ccc(C)c(CSc2nnc(-c3cccs3)n2Cc2ccco2)c1	none
CN=c1scc(-c2ccc([N+](=O)[O-])cc2)n1/N=C/c1ccco1	none
CSc1ccc(/C=C/C(=O)OCC(=O)c2ccc[nH]2)cc1	D2 antagonist 50
O=C(CNC(=O)N1CC(=O)Nc2ccccc21)NCc1ccc(F)cc1	none (no result: B2AR arrestin, D2 PAM-2, D2 ag-2, D2 antagonist)
CC(C)OP(=O)(c1ccc(N(C)C)cc1)C(O)c1ccncc1 (stereo not drawn)	D2 antagonist 32
O=C(CCCOc1ccccc1)Nc1nc2ccccc2[nH]1	D2 PAM-2 70
COc1ccccc1C(=O)CC1(O)C(=O)N(CC(N)=O)c2ccccc21 (stereo not drawn)	none (no result: D2 ag-1, D2 PAM-1, B2AR arrestin, D2 antagonist)

High-throughput results (PubChem)
